The values that follow come from the supplement of paper PMC7156485.

Unmarked numbers belong to inactive results.
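Further: TDF is a line of transformed human dermal fibroblasts of mesenchymal origin.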

The test system of one test is TDF. Kind of test: H1.0 immunofluorescence intensity relative to DMSO (% of DMSO); higher = stronger H1.0 induction, active = 120 or more. The settings on record: concentration: 10 µM; 24 h. A digest of the protocol:
(§1)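 Six fields per well were imaged at ×10 after the cells were fixed in 3.7% formaldehyde and stained with a rabbit anti-H1.0 antibody, an AlexaFluor 647 secondary and DAPI. The HCC1569 and TDF cells had been plated at 800 per well in 384-well plates (RPMI, 10% FBS) and treated in triplicate with compounds at 10 µM for 24 h at 37 °C. The values are the median of replicates of H1.0 nuclear intensity or cell number, as percent of the plate control. Smoothing for positional effects was applied to HCC1569 data.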
Take `COc1cc2ncn(-c3cc(OCc4ccc(S(C)(=O)=O)cc4)c(C(N)=O)s3)c2cc1OC` [Polo-like Kinase Inhibitor I]: the H1.0 immunofluorescence intensity is 92.8.
Still for that read-out and setting: the value for `Cc1cc2c(OCC(CNC(C)(C)C)OC(=O)c3ccccc3)cccc2[nH]1` (stereo not drawn) [Bopindolol] was 99; that for `C1CCC(C(CC2CCCCN2)C2CCCCC2)CC1.O=C(O)C=CC(=O)O` (stereo not drawn) was 273 (active); that for `CCCCCOC(=O)Nc1nc(=O)n(C2OC(C)C(O)C2O)cc1F` (stereo not drawn) [Capecitabine] was 101.
As for `CCC=CCC=CCC=CCC=CCC=CCCC(=O)OC(COCCCCCCCCCCCCCCCC)COP(=O)([O-])OCC[N+](C)(C)C` (stereo not drawn), the H1.0 immunofluorescence intensity is 94.3.
Regarding `OCC1=CC(O)C2C=COC(OC3OC(CO)C(O)C(O)C3O)C12` (stereo not drawn) [Aucubin], the H1.0 immunofluorescence intensity was 99.8.
On the same count and under the same terms, the result for `O=[NH+]C=C1C=CN(CN2C=CC(=C[NH+]=O)C=C2)C=C1.[Br-].[Br-]` [1,1'-methylenebis(4-(nitrosomethyl)pyridinium) bromide] reads 89.7.
As to `CC(C)NCC(O)COc1cccc2ccccc12.Cl` (racemic), the H1.0 immunofluorescence intensity is 98.8.

A further test concerns HCC1569. Kind of test: H1.0 immunofluorescence intensity relative to DMSO (% of DMSO); higher = stronger H1.0 induction, active = 140 or more. The settings on record: concentration: 10 µM; 24 h. A digest of the protocol: as §1
On to `COc1ccc(-c2cc(=O)c3c(O)c(OC)c(OC)cc3o2)cc1O`, for which the H1.0 immunofluorescence intensity was 139.
Still for that read-out and setting: the result for `OC(Cn1cncn1)(Cn1cncn1)c1ccc(F)cc1F` [Fluconazole] reads 106.
Still for that read-out and setting: the result for `CC(N)C1CCC(C(=O)Nc2ccncc2)CC1.Cl.Cl` (stereo not drawn) reads 90.1.
The same measure, in the same setting: the value for `COc1ccc(CNC(=O)c2sc3nc(C)cc(C)c3c2N)cc1` was 101; that for `CS(=O)(=O)N1CCN(Cc2cc3nc(-c4cccc5[nH]ncc45)nc(N4CCOCC4)c3s2)CC1` was 137; that for `CCCCCC=CCC=CCC=CCC=CCCCC(=O)OC(CO)COC(=O)CCCCCCCCCCCCCCCCC` (stereo not drawn) [1-Stearoyl-2-arachidonoyl-glycerol] was 98.
Turning to `CCC1(O)CC2CN(CCc3c([nH]c4ccccc34)C(C(=O)OC)(c3cc4c(cc3OC)N(C)C3C(O)(C(N)=O)C(O)C5(CC)C=CCN6CCC43C65)C2)C1.O=S(=O)(O)O` (stereo not drawn) [Vindesine sulfate], the H1.0 immunofluorescence intensity was 179 (active).
With `CSc1nc2ccc3nc(NC(=O)C(c4ccccc4)c4ccccc4)sc3c2s1`, the H1.0 immunofluorescence intensity was 94.
In the case of `N#Cc1c(-c2ccccc2)cc(-c2cc(Br)ccc2O)[nH]c1=O` [PIM1 Kinase Inhibitor II], the H1.0 immunofluorescence intensity is 114.
Same read-out and setting: the result for `C=CCn1c(=O)c2c(nc(-c3ccc(S(=O)(=O)O)cc3)n2C)n(C)c1=O` [1-Allyl-3,7-dimethyl-8-p-sulfophenylxanthine] reads 105; that for `CCCCCC(O)C=CC1C(O)CC(O)C1CC=CCCCC(=O)O` (stereo not drawn) [Prostaglandin F2a], 112.
Still for that read-out and setting: the value for `CCCCCC=CCC=CCC=CCC=CCCCC(=O)OC(COCCCCCCCCCCCCCCCC)COP(=O)([O-])OCC[N+](C)(C)C` (stereo not drawn) [Arachidonyl-PAF] was 93.4; that for `COc1cccc2c1C1CN(CCCCn3c(=O)[nH]c4c(sc5ncc(-c6ccccc6)nc54)c3=O)CC1CO2.Cl` (stereo not drawn) [Fiduxosin hydrochloride] was 116.
Still for that read-out and setting: the value for `Nc1nc(OCc2ccccc2)c2[nH]cnc2n1` [O6-benzylguanine] was 95.8.
In the case of `CC1CC2C(C(O)CC3(C)C2CCC3(O)C(=O)CO)C2(C)C=CC(=O)C=C12` (stereo not drawn) [Methylprednisolone], the H1.0 immunofluorescence intensity was 114.
The same measure, in the same setting: the result for `CN1C(C(=O)Nc2ccccn2)=C(O)c2ccccc2S1(=O)=O` [Piroxicam] reads 98.2; that for `CCOc1cc2ncnc(Nc3cccc(Br)c3)c2cc1OCC` [Compound 56], 144 (active).
Take `CCOC(=O)c1cnc2c(cnn2CC)c1NN=C(C)C` [Etazolate]: the H1.0 immunofluorescence intensity was 103.
Same read-out and setting: the value for `CC(=O)SCC(Cc1ccccc1)C(=O)NCC(=O)OCc1ccccc1` (stereo not drawn) [Racecadotril] was 104; that for `C[C@H](C#Cc1ccc(Cc2ccc(F)cc2)s1)N(O)C(N)=O` was 99.7; that for `O=C(O)CNC(=O)C(=O)O` [2-(carboxymethylamino)-2-oxoacetic acid] was 83.7.
Still for that read-out and setting: the value for `COc1cc2ncnc(Sc3nnc(C)s3)c2cc1OC` was 160 (active); that for `CCN1CCCC1CNC(=O)c1cc(S(N)(=O)=O)ccc1OC` [(S)-(-)-Sulpiride] was 101.
Still for that read-out and setting: the value for `Cl.O=S(=O)(c1cccc2cnccc12)N1CCCNCC1` was 92.7; that for `CC(C)NCC(O)COc1ccc(CCOCC2CC2)cc1.Cl` (stereo not drawn) [Betaxolol.HCl] was 102; that for `CC(C)(C)C1(O)CCN2CC3c4ccccc4CCc4cccc(c43)C2C1.Cl` (racemic) was 91.
For `COc1ccc2c(c1)c(CC(=O)N1CCOCC1)c(C)n2C(=O)c1ccc(Cl)cc1` [Indomethacin morpholinylamide], the H1.0 immunofluorescence intensity is 85.5.
Same read-out and setting: the value for `Cl.c1ccc(C2CN3CCSC3=N2)cc1` (stereo not drawn) [Tetramisole hydrochloride] was 105.
On the same count and under the same terms, the result for `CC12CC3CC(C)(C1)CC(N)(C3)C2.Cl` [Memantine hydrochloride] reads 98.3; that for `CCCCCC(CC(=O)NO)C(=O)NC(C(=O)N1CCCC1CO)C(C)C` (stereo not drawn) [Actinonin], 111; that for `CN(C)c1ccnc2sc3c(=O)n(N4CCCCCC4)cnc3c12`, 89.5.
For `c1ccc2c(Cc3c[nH]c4ccccc34)c[nH]c2c1` [Diindolylmethane], the H1.0 immunofluorescence intensity was 91.6.
The same measure, in the same setting: the result for `COc1cc2ncn(-c3cc(OCc4ccc(S(C)(=O)=O)cc4)c(C(N)=O)s3)c2cc1OC` [Polo-like Kinase Inhibitor I] reads 112; that for `Cc1cc2c(OCC(CNC(C)(C)C)OC(=O)c3ccccc3)cccc2[nH]1` (stereo not drawn) [Bopindolol], 103; that for `C1CCC(C(CC2CCCCN2)C2CCCCC2)CC1.O=C(O)C=CC(=O)O` (stereo not drawn), 117.
The same measure, in the same setting: the value for `CCCCCOC(=O)Nc1nc(=O)n(C2OC(C)C(O)C2O)cc1F` (stereo not drawn) [Capecitabine] was 95.7; that for `CCC=CCC=CCC=CCC=CCC=CCCC(=O)OC(COCCCCCCCCCCCCCCCC)COP(=O)([O-])OCC[N+](C)(C)C` (stereo not drawn) was 99.4.
Turning to `OCC1=CC(O)C2C=COC(OC3OC(CO)C(O)C(O)C3O)C12` (stereo not drawn) [Aucubin], the H1.0 immunofluorescence intensity is 85.
On the same count and under the same terms, the value for `O=[NH+]C=C1C=CN(CN2C=CC(=C[NH+]=O)C=C2)C=C1.[Br-].[Br-]` [1,1'-methylenebis(4-(nitrosomethyl)pyridinium) bromide] was 93.7; that for `CC(C)NCC(O)COc1cccc2ccccc12.Cl` (racemic) was 94.2.
